Only some compounds are listed: those with a hit (about 15% of all), similar ones and a draw of the others.
ELG1 DNA repair = blocks ELG1-dependent DNA repair in HEK293T cells | HEK293T ELG1-luciferase reporter, luminescence, 16 h; DNA damage induced by 5-fluorouridine | Potency, µM (series often up to 46.1 µM), inactives show at the highest dose activity change, negative = inhibition, most hits filed as inhibitors | 330,000 compounds, 2.3% hits | AID 504467; note: nearly all actives have a fitted effect of over 55% in size
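Cells (2,000 per well) received 5-fluorouridine plus test compound or DMSO and were incubated 16 hr at 37 °C, 5% CO2. Luciferase activity was read by luminescence 30 min after ONE-Glo addition; signal suppression marked inhibition of damage-induced ELG1 function.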
RORgamma inh = inhibitors of mouse ROR gamma transcriptional activity. Potency, µM (doses to about 53.6 µM), inactives show at the highest dose activity change, negative = inhibition, hits mostly inhibitors. P51450. Drosophila S2 Gal4-RORgamma UAS-luciferase reporter, 20 h. 310,000 compounds, 5.4% hits; note: nearly all actives have a fitted effect of over 60% in size
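Drosophila S2 cells stably expressing Gal4-DBD/mouse RORγ fusion under metallothionein promoter plus UAS-luciferase; compound 1 h, then 700 uM CuSO4 induction for 20 h at ambient temperature; inhibition read as reduced luminescence.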
VP16 counter = counter-screen for ROR gamma inhibitors: Gal4-VP16 reporter; 310,000 compounds, 3.5% hits; Drosophila S2 Gal4-VP16 UAS-luciferase, luminescence, 20 h; Potency, µM (highest dose often 53.6 µM), for the others: at the highest dose activity, negative = inhibition, usual class: inhibitors;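 note: Gal4-VP16 expression switched on by copper sulfate through the metallothionein promoter; nearly all actives have a fitted effect of over 50% in size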
DT40 TDP1 no CPT = qHTS for Inhibitors of human tyrosyl-DNA phosphodiesterase 1 (TDP1): qHTS in cells in absence of CPT; 420,000 compounds, 15% hits; Potency, µM (doses to about 46.2 µM), for the others: top-dose activity change, negative = growth inhibition, actives largely listed as inhibitors; DT40 Tdp1-/- hTDP1 cells, no CPT, ATP luminescence, 48 h; AID 686978, 2013; note: nearly all actives have a fitted effect of over 55% in size
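Growth kinetics read by CellTiter-Glo luminescence after ≥48 hr at 37 °C. Cells: DT40 Tdp1-/- stably carrying human TDP1, 400 per well, compound exposure in the absence of CPT (DMSO vehicle).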
ALOX12 inh = blocks human arachidonate 12S-lipoxygenase; P18054; purified 12hLO, xylenol orange hydroperoxide absorbance; Potency, µM (series often up to 108 µM), for the others: at the highest dose activity change, negative = inhibition, most hits filed as inhibitors; 580,000 compounds, 1.1% hits; AID 1671190
Target sequence (P18054 whole entry, looked up): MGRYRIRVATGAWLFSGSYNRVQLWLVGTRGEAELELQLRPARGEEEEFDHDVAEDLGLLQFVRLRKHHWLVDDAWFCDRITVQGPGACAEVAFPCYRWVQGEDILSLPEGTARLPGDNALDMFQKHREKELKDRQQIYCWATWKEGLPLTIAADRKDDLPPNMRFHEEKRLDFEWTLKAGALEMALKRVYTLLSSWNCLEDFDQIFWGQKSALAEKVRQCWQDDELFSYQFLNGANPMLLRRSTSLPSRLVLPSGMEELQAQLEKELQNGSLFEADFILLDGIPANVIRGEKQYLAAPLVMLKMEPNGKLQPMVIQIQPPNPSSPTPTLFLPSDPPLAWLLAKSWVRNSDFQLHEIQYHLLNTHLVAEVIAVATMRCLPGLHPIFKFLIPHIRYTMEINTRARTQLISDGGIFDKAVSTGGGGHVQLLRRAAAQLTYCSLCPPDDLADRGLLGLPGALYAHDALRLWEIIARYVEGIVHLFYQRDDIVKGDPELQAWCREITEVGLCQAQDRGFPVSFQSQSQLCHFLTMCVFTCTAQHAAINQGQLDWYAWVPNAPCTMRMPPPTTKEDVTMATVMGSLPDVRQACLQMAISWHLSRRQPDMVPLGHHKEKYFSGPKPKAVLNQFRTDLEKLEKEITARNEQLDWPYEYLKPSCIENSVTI
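Purified human 12hLO at 150 nM in 25 mM Hepes, 0.01% Triton X-100, pH 7.0, preincubated 15 min at room temperature with compound. Reaction started with 40 uM arachidonic acid, 30 min at room temperature. Hydroperoxide measured by Fe-xylenol orange, 573/405 nm absorbance ratio.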
DT40 TDP1 CPT = growth inhibition of DT40 Tdp1-/-;hTDP1 cells with camptothecin (screen for TDP1 inhibitors) | chicken DT40 Tdp1-/-;hTDP1 cells + 20 nM CPT, ATP luminescence, 48 h | Potency, µM (titrated, usually from 46.2 µM), inactives show at the highest dose activity change, negative = growth inhibition, hits mostly inhibitors | 420,000 compounds, 12% hits; note: nearly all actives have a fitted effect of over 55% in size
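Chicken DT40 Tdp1-/- cells complemented with human TDP1, 400 cells/well, exposed to compounds plus 20 nM camptothecin for at least 48 h at 37 C; viability read as ATP content by CellTiter-Glo luminescence.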
* = called active by the depositor; ? = inconclusive; . = not tested or not shown; [ ] = another dose, or the depositor's remark. Calls come from the whole dose curve; as a rule, active = well fitted curve in the direction sought with a large enough effect; inconclusive = small, poorly fitted or top-dose-only effect, or another doubt; inactive = no such curve, though single readings can be large; an effect the other way counts as inactive or inconclusive. % is set by controls: 0 for no effect and ±100 for the full control effect; potency is the fitted concentration of half-maximal effect.

SMILES	ELG1 DNA repair	RORgamma inh	VP16 counter	DT40 TDP1 no CPT	ALOX12 inh	DT40 TDP1 CPT
C=C(c1nc2ccccc2s1)C1Cc2cccc3c2N(CCC3)C1 (configuration not stated)	.	.	.	0.089µM*	.	0.089µM*
O=C(Nc1cccc(Cl)c1)C1C2CCC3C(CCC21)C3(Cl)Cl (configuration not stated)	26µM*	?	?	16µM*	-33%	?
Cc1cc(C(=O)NC(=S)Nc2cccc(NC(=O)C(C)C)c2)ccc1[N+](=O)[O-]	?	10µM*	?	?	?	-17%
Cc1ccc(NC(=O)c2oc3ccccc3c2NC(=O)c2cc3ccccc3o2)cc1	.	.	.	16µM*	-12%	?
Cc1nc(Nc2nc3c(c(=O)[nH]2)CCC3)nc2ccccc12	.	.	.	4.1µM*	.	5.8µM*
O=C(CN1CCN(C(=O)c2ccco2)CC1)Nc1ccccc1-c1ccccc1	-15%	13%	-3%	?	-13%	26µM*
COc1ccc(OC)c(NC(=O)CSc2nnc3ccc4ccccc4n23)c1	.	.	.	21µM*	9%	?
CCOc1ccccc1OCCCC(=O)Nc1nc2ccccc2[nH]1	?	?	-11%	-14%	?	-3%
CCOc1cccc(CNC(=O)[C@@]23CCCC[C@H]2N(C)C(=O)CC3)c1	.	.	.	.	45%	.
O=C(Nc1ccccc1N1CCN(c2ccc(F)cc2)CC1)c1ccccc1	?	12%	-7%	18µM*	7%	23µM*
Cc1ccc2nc(-c3ccc(C)c(NC(=O)c4ccc([N+](=O)[O-])o4)c3)oc2c1	.	.	.	.	-1%	.
COc1cccc(Cn2c3ccc(NC(=O)Cc4cc(OC)ccc4OC)cc3c(=O)n2C)c1	.	.	.	21µM*	8%	12µM*
CCn1c2ccccc2c2cc(/C=N/NC(=O)c3ccncc3)ccc21	?	8.9µM*	?	?	5%	?
CC1=C(C(=O)Nc2ccccc2C)C(c2ccncc2)n2nc(SCc3ccccc3Cl)nc2N1 (configuration not stated)	.	.	.	-8%	-19%	-4%
COc1ccc(/C=C/C(=O)NCc2cn(C)nc2C)cc1COc1ccc(Br)cc1	?	13%	-8%	-30%	-14%	-8%
COc1cccc(/C=C(/C(=O)OCC(N)=O)c2ccccc2)c1	-3%	-23%	5%	-26%	-18%	-2%
CC1CCCN(CC(=O)N(C)CC(=O)Nc2ccc(Cl)c(C(F)(F)F)c2)C1 (configuration not stated)	.	.	.	.	26%	.
COC(=O)/C=C1/SC(=NC(=O)c2ccccc2)NC1=O	6%	35%	-7%	21µM*	-6%	?
O=C(COc1ccccc1)Nc1cccc2nsnc12	18%	-13%	6%	-28%	0%[57.4 µM]	8%
O=C(c1ccco1)N1CCN(c2nc3ccc(Cl)cc3s2)CC1	.	.	.	23µM*	?	?
O=[N+]([O-])c1cccc(N=Cc2ccncc2)c1	.	.	.	.	41%	.
CCOC(=O)C1CCN(C(=S)Nc2ccc(CC)cc2)CC1	?	11µM*	?	7%	-13%	28%
Cn1c(=O)c2cc(NC(=O)CC(C)(C)C)ccc2n1-c1ccccc1F	.	.	.	23µM*	0%	?
N#C/C(=C/c1ccco1)c1nc2ccccc2s1	?	5µM*	5.6µM*	-24%	-14%	-14%
CC(C)CC(=O)Nc1ccc([N+](=O)[O-])cc1Cl	-6%	-12%	-3%	4%	-17%	3%
CCCN1CCCCC12Cc1ccccc1CN(C(C)=O)C2 (configuration not stated)	.	.	.	.	65%	.
CCc1ccc(-c2cc3c(=O)[nH]nc(SCC(=O)NC(C)CC)n3n2)cc1 (configuration not stated)	.	.	.	.	0%	.
COc1cccc2cc(C(=O)NCCOc3cccc(C)c3)c(=O)oc12	.	.	.	.	-6%	.
